Screening results (PubChem)
BLM inh: inhibitors of human Bloom syndrome helicase BLM; P54132; recombinant BLM DNA unwinding, fluorescence dequenching; Potency, µM (top dose mostly 56.1 µM), for the others: at the top dose activity change, negative = inhibition, usual class: inhibitors; 350,000 compounds, 0.2% hits; AID 2528;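 also: plate controls were vehicle for no effect and no enzyme for full effect; nearly all actives have a fitted effect of over 35% in size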
APE1 inh: APE1 (human) endonuclease inhibition. P27695. recombinant APE1, TAMRA/BHQ-2 abasic DNA cleavage fluorescence. Potency, µM (series often up to 65.8 µM), without a hit: at the highest dose activity change, negative = inhibition, hits mostly inhibitors. 350,000 compounds, 0.35% hits;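 also: plate controls were vehicle for no effect and reference inhibitor for full effect; nearly all actives have a fitted effect of over 55% in size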
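Enzyme (0.75 nM final) and test compound are incubated 15 min at room temperature before adding 50 nM quenched THF abasic-site duplex. Cleavage dequenches TAMRA, followed at 525/598 nm over three reads one minute apart.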
RECQ1 inh: blocks DNA unwinding by human RECQ1. P46063. RECQ1 DNA unwinding, red fluorescence kinetic read. Potency, µM (series often up to 57.3 µM), without a hit: at the top dose activity, negative = inhibition, hits mostly inhibitors. 240,000 compounds, 0.54% hits. AID 2549;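 also: plate controls were vehicle for no effect and no enzyme for full effect; nearly all actives have a fitted effect of over 30% in size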
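50 nM RECQ1T1 preincubated 15 min with compound in Tris pH 8.0 buffer with MgCl2, DTT, Tween-20 and 2.5 ug/ml poly(dI-dC); started with 200 nM TAMRA/BHQ-2 forked duplex and 2 mM ATP. Unwinding read as fluorescence (525/598 nm), two reads 2 h apart.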
TDP1 inh: blocks human tyrosyl-DNA phosphodiesterase 1. Q9NUW8. recombinant TDP1, AlphaScreen DNA substrate cleavage. Potency, µM (doses to about 130 µM), for inactives: top-dose activity change, negative = inhibition, usual class: inhibitors. 350,000 compounds, 0.28% hits; also: nearly all actives have a fitted effect of over 40% in size
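Signal: AlphaScreen proximity between streptavidin donor and anti-FITC acceptor beads on intact substrate. Reaction: Tdp1 1 nM, substrate 15 nM final, 5 min RT after 15 min compound preincubation.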
FEN1 inhibitor: human FEN1 inhibition; Recombinant FEN1 flap cleavage, fluorescence, 15 min; Potency, µM (series often up to 114 µM), inactives show at the top dose activity change, negative = inhibition, actives largely listed as inhibitors; 390,000 compounds, 0.35% hits; AID 588795; also: nearly all actives have a fitted effect of over 65% in size
Target sequence (P39748 whole entry, looked up): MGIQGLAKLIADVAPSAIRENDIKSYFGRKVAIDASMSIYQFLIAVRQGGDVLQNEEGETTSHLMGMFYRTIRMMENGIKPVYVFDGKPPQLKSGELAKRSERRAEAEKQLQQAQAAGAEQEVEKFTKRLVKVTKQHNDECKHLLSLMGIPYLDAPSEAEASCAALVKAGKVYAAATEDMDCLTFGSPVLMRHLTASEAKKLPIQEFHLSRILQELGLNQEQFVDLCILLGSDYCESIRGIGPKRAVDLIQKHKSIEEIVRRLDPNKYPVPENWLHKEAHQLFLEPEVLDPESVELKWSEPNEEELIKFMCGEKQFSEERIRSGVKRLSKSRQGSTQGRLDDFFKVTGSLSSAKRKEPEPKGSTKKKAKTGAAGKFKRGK
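Steps: FEN1 (10 nM) dispensed; compound added by pin tool; 15 min at room temperature; substrate added to 50 nM final; reads at 0 min and 15 min; data normalized and fitted (four-parameter Hill).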
* = called active by the depositor; i = inactive; u = inconclusive; x = no result given; [ ] = another dose, or the depositor's remark. An excerpt weighted towards active compounds, which were near 0.92% of everything screened. Calls follow the shape of the dose curve; as a rule, active = well fitted curve in the direction sought with a large enough effect; inconclusive = small, poorly fitted or top-dose-only effect, or another doubt; inactive = no such curve, though single readings can be large; an effect the other way counts as inactive or inconclusive. Unless noted, % is scaled to controls: 0 for no effect and ±100 for the full control effect; potency is read from the fitted curve at half-maximal effect.

SMILES	BLM inh	APE1 inh	RECQ1 inh	TDP1 inh	FEN1 inhibitor
COc1ccc(/C=N/Nc2nc(-c3cccnc3)nc3ccccc23)cc1OC	3%	-6%	20µM*	7%	u
CC[N+]1=C(C)C(C)(C)c2cc(C)ccc21	-10%	10µM*	25µM*	8%	u
COc1cc(OC)c2c(O)c3c(c(-c4c5c(c(O)c6c(OC)cc(OC)cc46)CO[C@@H](C)[C@H]5O)c2c1)[C@H](O)[C@H](C)OC3	u	u	25µM*	4%	u
CCOc1ccc(CN(C(=O)/C=C/c2ccco2)C2CCS(=O)(=O)C2)cc1 (configuration not stated)	-10%	3%	x	4%	-7%
O=C(O)c1ccc(/C=C/c2nc3sc4c(c3c(=O)[nH]2)CCC4)cc1	-2%	u	-12%	50µM*	-15%
COC(=O)C/C=N/N=C1/NC(=O)/C(=C/C(=O)O)S1	-2%	4%	-3%	x	50µM*
COC(=O)[C@H]1O[C@@H](c2cc(OC)c(C)c(OC)c2OCc2ccccc2)[C@H](C)[C@@H]2O[C@]12C	-1%	19%	-3%	6%	x
CCc1ccc2nc(N(CCCN(C)C)C(=O)c3ccc(S(=O)(=O)N(C)C4CCCCC4)cc3)sc2c1	-2%	36%	x	7%	79µM*
C=C(C)C(=O)Nc1cccc(C2=NOC3(C2)C[C@@H](C(N)=O)N(C(=O)/C(C)=C/C)C3)c1 (some centres not stated)	-1%	-10%	18µM*	x	-20%
O=S(=O)(Nc1cccc(-c2ccc(N3CCCCC3)nn2)c1)c1cccs1	-4%	x	x	5%	-14%
CN(C)CCOc1nc(-c2ccccc2)nc2c1oc1ccccc12	156%	-11%	5%	3%	50µM*
CCOC(=O)CCN1C(=O)[C@H]2[C@H]3[C@H](O)[C@H](O)C/C(=N/NC(=O)OCc4ccccc4)[C@H]3CC[C@@H]2C1=O	-1%[12.4 µM]	14%[12.4 µM]	i[11.5 µM]	5%[21 µM]	x
C=C1N[C@]2(C(=O)COC(C)=O)[C@@H](C[C@H]3[C@@H]4CCC5=CC(=O)C=C[C@]5(C)[C@H]4[C@@H](O)C[C@@]32C)O1	3%	x	x	x	x
Cc1ccc(CSc2nnc(-c3cccc4ccccc34)o2)cc1	x	8%	x	45µM*	10%
Cc1cc(Br)ccc1NC(=O)CCSc1ccccc1	-1%	-5%	-4%	-2%	-3%
C[C@@H]1O[C@@H](OC[C@@H]2O[C@H](Oc3c(-c4ccc(O)cc4)oc4cc(O)cc(O)c4c3=O)[C@@H](O)[C@H](O)[C@H]2O)[C@H](O)[C@H](O)[C@H]1O	x	6%	x	6%	-11%
CCOc1ccc(C(=O)Nc2cccc(NC(=O)c3ccco3)c2)cc1Cl	-1%	x	x	0%[12.3 µM]	89µM*
c1ccc(C2CC(c3cccs3)=NN2c2ccccc2)cc1 (configuration not stated)	-14%	-4%	-4%	x	u
CCC[N+](C)(C)c1ccc(/C=C/c2ccnc3ccccc23)cc1	x	x	x	x	32µM*
O=c1c(O)c(-c2ccc(O)cc2)oc2ccc(O)cc12	3%	-1%	-3%	11%	x
CCCCCC(=O)Cc1cc(O)cc(O)c1C(=O)Oc1cc(CC(=O)CCCCC)c(C(=O)O)c(OC)c1	4%	4%	-5%	7%[56.1 µM]	x
N=C(N)c1ccc(N=Nc2c(O)ccc3c2[nH]c2ccccc23)cc1	x	x	x	x	28µM*
CCOc1cc(NC(=O)C2CC2)c(OCC)cc1NC(=O)c1cccc(F)c1	-5%	40%	x	-4%[0.0935 µM]	1%
